SNCA expr inh: Primary qHTS assay for inhibitors of alpha-synuclein gene (SNCA) expression. HEK-293 SNCA-luciferase knock-in, luminescence, 24 h. Potency, µM (top dose mostly 57.2 µM), hits mostly inhibitors. 140,000 tested, 0.17% active; further: nearly all actives have a fitted effect of over 45% in size
IP6K1 inh: Primary qHTS assay for small molecule inhibitors of Inositol hexaphosphate kinase 1 (IP6K1) | IP6K1 kinase, ADP-Glo luminescence, 2 h; hits give low values | activity change, % (series mostly up to about 58 µM) | 140,000 tested, 0.81% active; in the data active means activity change below about -25%
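ADP-Glo luminescence measures ADP made by human IP6K1 during a 2 h RT reaction with ATP/IP6 (mix at 1.3 mM/130 uM); top library doses 57.5 and 19.1 uM final.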
SNCA viab count: GF-AFC viability counterscreen for inhibitors of alpha-synuclein gene (SNCA) expression; 150,000 tested, 0.12% active; HEK-293-SNCA-luc viability, GF-AFC fluorescence, 24 h; AID 1671193, 2021; Potency, µM (doses to about 57.1 µM), usual class: cytotoxic; further: nearly all actives have a fitted effect of over 30% in size
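Cytotoxicity counterscreen: after 24 h compound treatment of genome-edited SNCA-luciferase HEK-293 cells, live-cell protease substrate GF-AFC read by fluorescence after 30 min; activity scaled between DMSO (0%) and medium-only (-100%), curves Hill-fitted.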
GPT2 inh: Primary qHTS assay for inhibitors of Glutamate pyruvate transaminase 2 (GPT2); Alanine aminotransferase 2 (Homo sapiens), Q8TD30; Recombinant GPT2, coupled pyruvate oxidase/HRP Amplex Red fluorescence; Potency, µM (doses to about 57.7 µM), hits mostly inhibitors; 100,000 tested, 0.25% active; AID 1671188, 2021; further: nearly all actives have a fitted effect of over 60% in size
Target sequence (Q8TD30 whole entry, looked up): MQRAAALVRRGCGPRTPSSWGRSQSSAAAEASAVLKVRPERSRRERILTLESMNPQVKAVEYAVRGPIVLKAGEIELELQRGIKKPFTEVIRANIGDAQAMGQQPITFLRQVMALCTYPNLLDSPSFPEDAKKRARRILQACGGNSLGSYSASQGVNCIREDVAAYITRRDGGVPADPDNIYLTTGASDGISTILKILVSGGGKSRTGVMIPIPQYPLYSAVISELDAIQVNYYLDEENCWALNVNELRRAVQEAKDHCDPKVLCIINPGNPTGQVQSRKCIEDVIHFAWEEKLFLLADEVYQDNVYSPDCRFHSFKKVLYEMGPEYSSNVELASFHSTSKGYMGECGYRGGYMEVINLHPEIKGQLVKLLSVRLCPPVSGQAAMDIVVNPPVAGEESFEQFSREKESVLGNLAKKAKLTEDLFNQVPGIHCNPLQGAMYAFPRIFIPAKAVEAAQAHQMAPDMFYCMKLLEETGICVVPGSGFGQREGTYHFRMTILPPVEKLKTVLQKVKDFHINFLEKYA
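Fluorescence read-out: pyruvate from GPT2 turnover coupled to pyruvate oxidase, HRP and Amplex Red (0.2mM ThPP, 0.2U/mL PO and HRP, 50uM Amplex final). Substrates 250uM a-KG, 2mM L-alanine; enzyme 10ng/uL; 30 min RT.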
IP6K1 conf: Confirmatory qHTS assay for small molecule inhibitors of Inositol hexaphosphate kinase 1 (IP6K1); 1,200 tested, 13% active; recombinant IP6K1 kinase, ADP-Glo luminescence, 2 h; shares compounds with IP6K1 inh; Potency, µM (series often up to 49 µM), most hits filed as inhibitors; further: nearly all actives have a fitted effect of over 65% in size
Large screens that a line does not name were inactive (follow-up assays come after a bar, where shown); ! = not active in a repeat. Only some compounds are listed: those with a hit (about 1% of all), similar ones and a draw of the others. Unless noted, the call rests on the fitted dose curve; in most records, active means well fitted curve in the direction sought with a large enough effect; inconclusive means small, poorly fitted or top-dose-only effect, or another doubt; inactive means no such curve, though single readings can be large; an effect the other way counts as inactive or inconclusive.

O=C(NCCCc1ccccc1)C1CCN(C(=O)c2ccc(-c3cccs3)cc2)CC1	none (no result: SNCA expr inh, SNCA viab count, GPT2 inh)
Cc1cnc(Nc2ccc(OCCN3CCCC3)cc2)nc1Nc1cccc(S(=O)(=O)NC(C)(C)C)c1	SNCA viab count inconclusive | IP6K1 conf inactive
O=S(=O)(c1ccccc1F)N1CCC(OCc2noc(C3CCCO3)n2)CC1 (stereo unspecified)	SNCA expr inh inconclusive
Cc1ccc(Nc2ccnc(N3CCCC(C(=O)NCCc4ccc(F)cc4)C3)n2)cc1 (stereo unspecified)	none
O=S(=O)(c1ccc2c(c1)CCC2)N1CCCC1c1nncn1-c1ccccc1 (stereo unspecified)	none
CCC(C(=O)N1CCN(c2cc(Cl)ccc2C)CC1)n1nc(C)n2c(cc3occc32)c1=O (stereo unspecified)	IP6K1 inh -25.9 (no result: GPT2 inh) | IP6K1 conf inactive
O=C(NC[C@H]1O[C@@H](CO)[C@@H](O)[C@H]1N1CCN(c2ccccc2)CC1)c1cccs1	none
CCOC(=O)c1ccc(NC(=O)CC2C(=O)N(c3ccccc3)C(=O)N2Cc2ccc(C)cc2)cc1 (stereo unspecified)	SNCA expr inh inconclusive, IP6K1 inh -40 (no result: GPT2 inh) | IP6K1 conf inconclusive
COc1cc2ccccc2cc1C(=O)Nc1ccc2oc(-c3cccc(C)c3)nc2c1	IP6K1 inh -28 (no result: GPT2 inh) | IP6K1 conf inactive
Cc1ccccc1CC(=O)N1CCC2(CC1)NC(=O)N(c1ccccc1)N2	SNCA expr inh inconclusive
CCCN1C(C(=O)c2ccccc2)=C(OC(=O)COc2ccccc2)c2ccccc2S1(=O)=O	SNCA expr inh inconclusive, IP6K1 inh -28, SNCA viab count inconclusive (no result: GPT2 inh) | IP6K1 conf inconclusive
Cc1ccc(Nc2ccnc(N3CCCC(C(=O)N4CCN(Cc5ccccc5)CC4)C3)n2)cc1 (stereo unspecified)	SNCA expr inh inconclusive
Cc1cc(C)cc(-c2ccc(CN3CCCC3C(=O)NC3CCCC3)cc2)c1 (stereo unspecified)	SNCA expr inh inconclusive
CCCN(CCC)CCNC(=O)c1cc2c(=O)oc3ccc(C)cc3c2s1	IP6K1 inh -25 (no result: GPT2 inh) | IP6K1 conf inactive
Cn1c(=O)c2c(-c3ccccc3)n(CCCO)cc2n(C)c1=O	none (no result: GPT2 inh)
CC(C)CCNC(=O)N(C)CC1CCOCC1	none
CSc1ccc(-c2cccc(CN3CCC(NC(=O)Nc4ccccc4F)CC3)c2)cc1	none (no result: SNCA expr inh, SNCA viab count, GPT2 inh)
Cc1cc(C)cc(NS(=O)(=O)c2ccc3[nH]cc(C(=O)N(C)Cc4ccccc4)c(=O)c3c2)c1	SNCA expr inh inconclusive, IP6K1 inh -26.0 (no result: GPT2 inh) | IP6K1 conf inactive
O=C(C1CCCN(c2nccc(Nc3ccccc3F)n2)C1)N1CCCC1 (stereo unspecified)	GPT2 inh inconclusive
O=C(Nc1noc2ccccc12)c1c(F)cccc1F	SNCA expr inh inconclusive, IP6K1 inh -31.3 (no result: GPT2 inh) | IP6K1 conf inconclusive
Cc1ccc2nc(-c3ccco3)c(Nc3ccc4c(c3)OCCO4)n2c1	IP6K1 inh -28 (no result: GPT2 inh) | IP6K1 conf inactive
Cc1ccc(NC(=O)c2nc(S(C)(=O)=O)ncc2N(Cc2ccco2)Cc2ccco2)cc1C	IP6K1 inh -28.8 (no result: GPT2 inh) | IP6K1 conf inactive
COc1cccc(-c2cnc3[nH]cc(CC(=O)NCc4cccnc4)c3c2)c1	IP6K1 inh -27 | IP6K1 conf inconclusive
Cc1oc2ncnc(N3CCOCC3)c2c1C(=O)N1CCN(c2cccc(C(F)(F)F)c2)CC1	none (no result: GPT2 inh)
CCCN(C(=O)c1cc2c(=O)n(CC)c3ccccc3c2s1)c1ccccc1F	none (no result: GPT2 inh)
CCCCNC(=O)CSc1nc2ccccc2nc1Cc1ccc(C)cc1	none (no result: GPT2 inh)
O=C(N1CCCC1)N1C2CCC1CN(c1ccc(C(F)(F)F)cc1)C2	none
CN1CCN(c2nc3c(c(=O)[nH]2)CCN(Cc2ccc4[nH]ccc4c2)CC3)CC1	none
CC(=O)Nc1ccc(NS(=O)(=O)c2ccc(Cl)s2)cc1	IP6K1 inh -28 (no result: GPT2 inh) | IP6K1 conf inactive
O=C(COc1ccc(F)cc1)NCc1ccc2c(c1)CCN2C(=O)c1ccc(F)cc1	none (no result: GPT2 inh)
O=C(NCc1cccc(Cl)c1)c1ccc2nc(N3CCCCC3)sc2c1	none (no result: GPT2 inh)
NC(=O)c1cccc(CC2CCN(C(=O)c3ccnc(-n4cnnc4)c3)C2)c1 (stereo unspecified)	IP6K1 inh -27.0 | IP6K1 conf inactive
CC(C)c1nc2c(c(-c3ccc(O)cc3)n1)CN(Cc1ccc(N(C)C)cc1)CC2	none
Cn1ncc2c(C(=O)N3CCC(N4CCCCC4)CC3)cc(-c3ccccc3C(F)(F)F)nc21	none (no result: SNCA expr inh, SNCA viab count, GPT2 inh)
CCn1cc(-c2ccc(C)cc2)cc1C(=O)N1CCC(C)CC1	IP6K1 inh -30 | IP6K1 conf inconclusive
O=C(NCCCc1ccccc1)c1cn2cc(-c3ccc(C(F)(F)F)cc3)sc2n1	none
COc1cccc(-c2ccc(CN3CCCC(NC(=O)c4ccccc4)C3)cc2)c1 (stereo unspecified)	none
CCSc1ncc(Cl)c(C(=O)Nc2ccc(S(=O)(=O)N(C)c3ccccc3)cc2)n1	SNCA expr inh inconclusive (no result: GPT2 inh)
O=C1c2cccc(O)c2C(=O)c2c(O)cccc21	none
O=C(Nc1cnc(N2CCN(c3ccccc3)CC2)c(C(=O)O)c1)c1cccs1	IP6K1 inh -27.8 (no result: GPT2 inh) | IP6K1 conf inconclusive
Fc1ccccc1CN1CCOC[C@H]1c1ncc(-c2ccc(Cl)s2)[nH]1	none
COCCCNc1ccc(C(=O)N2CCC(CN3CCCC3=O)CC2)cn1	IP6K1 inh -56.9 | IP6K1 conf inactive
Cc1ccc2c(c1)C(=O)C(=O)N2Cc1ccc(OC(C)C)cc1	SNCA expr inh inconclusive, IP6K1 inh -38.3, SNCA viab count inconclusive (no result: GPT2 inh) | IP6K1 conf inactive
CCN1C(C(=O)c2ccccc2)=C(OC(=O)COc2ccc(OC)cc2)c2ccccc2S1(=O)=O	SNCA expr inh inconclusive, IP6K1 inh -34 (no result: GPT2 inh) | IP6K1 conf inactive
COc1ccc(-n2c(=O)c(C(=O)NC3CC3)nc3cccnc32)cc1	none
Cc1nnc(NC(=O)c2nc(S(=O)(=O)Cc3ccccc3)ncc2Cl)s1	SNCA expr inh inconclusive, IP6K1 inh -35, SNCA viab count inconclusive (no result: GPT2 inh) | IP6K1 conf inactive
O=C(O)c1cccc(CN2C(=O)/C(=C(\c3ccccc3)c3ccc(Cl)cc3)c3ccccc32)c1	IP6K1 inh -25.9 (no result: SNCA expr inh) | IP6K1 conf 20.6µM
COc1ccccc1N1CCC(N2CCN(CCCc3ccccc3)C(CCO)C2)CC1 (stereo unspecified)	none
Cc1cccc(OCCCCn2c(C3CC(=O)N(c4ccc(C)cc4C)C3)nc3ccccc32)c1 (stereo unspecified)	SNCA expr inh inconclusive, IP6K1 inh -39.2, SNCA viab count inconclusive (no result: GPT2 inh) | IP6K1 conf inactive
c1ccc([C@@H]2CN(C3CCOCC3)C[C@H]2COc2cccnc2)nc1	none
